Screens as filed in PubChem BioAssay.
Vaccinia Venus: vaccinia inhibition (Venus reporter); Vaccinia virus Venus reporter expression, fluorescence; Potency, µM (doses to about 36.5 µM), for the others: top-dose activity change, negative = inhibition, most hits filed as inhibitors; 0.46% of 330,000 active; calls by dose curve; tested in A549 cells; further: potency means the concentration at half of the fitted maximal effect; nearly all actives have a fitted effect of over 30% in size
HCMV antiviral: blocks human cytomegalovirus replication; HFF cells, HCMV-luciferase reporter, 72 h; active compounds read low; activity change, negative = inhibition, % at 57.5 µM; 4.5% of 410,000 active; AID 1259415; in the data active means activity change below about -60%; inconclusive means no clear call, values can overlap the other calls; inactive means above about -39%
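Inhibition of viral replication was scored as loss of reporter luminescence in HFFs infected with HCMV-luciferase (MOI 1 PFU/cell) for 72 h; compounds tested at 2 doses, normalized to buffer and Salinomycin controls.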
Vaccinia mCherry: inhibitors of vaccinia virus infection (mCherry reporter signal); Vaccinia virus mCherry reporter infection, fluorescence; Potency, µM (doses to about 36.5 µM), inactives show at the highest dose activity change, negative = inhibition, hits mostly inhibitors; 0.63% of 310,000 active; AID 720579; calls by dose curve; tested in A549 cells; further: potency means the concentration at half of the fitted maximal effect; nearly all actives have a fitted effect of over 35% in size
FMDV inh: antivirals against foot and mouth disease virus | FMDV antiviral cell-based qHTS | Potency, µM (doses to about 57.9 µM), without a hit: at the top dose activity change, negative = inhibition, usual class: inhibitors | 1.2% of 410,000 active; calls by dose curve; tested in HEK293T cells; further: read-out not given here; potency means the concentration at half of the fitted maximal effect; nearly all actives have a fitted effect of over 45% in size
MARV entry inh: Marburg virus entry inhibition; Marburg virus pseudotyped entry inhibition, cell reporter; 1.8% of 300,000 active; Potency, µM (top dose mostly 37.8 µM), inactives show at the top dose activity change, negative = inhibition, most hits filed as inhibitors; calls by dose curve; tested in HEK293 cells; further: potency means the concentration at half of the fitted maximal effect
LASV entry inh: Lassa virus entry inhibition; Lassa virus pseudotype entry inhibition, cell reporter; Potency, µM (titrated, usually from 37.9 µM), inactives show at the highest dose activity change, negative = inhibition, actives largely listed as inhibitors; 1.2% of 300,000 active; AID 540256; calls by dose curve; tested in HEK293 cells; further: potency means the concentration at half of the fitted maximal effect; nearly all actives have a fitted effect of over 50% in size
Active calls of the source: *; i = inactive; u = inconclusive; x = no result given; ! = not confirmed by another sample; [ ] = another dose, or the depositor's remark. In the library only some 6.5% were active in any assay of this set; here they are far more common. On the % scale 0 is the no-effect control and ±100 the full control effect.

SMILES	Vaccinia Venus	HCMV antiviral	Vaccinia mCherry	FMDV inh	MARV entry inh	LASV entry inh
Cc1ccc(C)c(N2CCN(C(=O)COc3cc(=O)n(C)c4ccccc34)CC2)c1	x	-23.9	x	u	-23.6%	18.3µM*
CC(C)C(=O)NC(c1cccc([N+](=O)[O-])c1)c1c(O)ccc2ccccc12 (stereo unspecified)	-8.5%	3.3	-7.8%	39.1%	-23.2%[46.1 µM]	9.8%
N#CC(C#N)[C@@H](c1ccsc1)c1c(-c2ccccc2)[nH][nH]c1=O	x	x	x	x	2.1%	x
COc1cccc(NC(=O)CCNS(=O)(=O)c2ccc3c(c2)CC(C)N3C(=O)C2CC2)c1 (stereo unspecified)	0.0%[7.34 µM]	-70.8*	i[7.34 µM]	-1.1%	x	x
CCOC(=O)N1CCc2c(sc3c2c(=O)n(Cc2ccccc2)c(=O)n3Cc2ccccc2F)C1	-20.1%	12.0	i	-25.6%	-3.5%	11.1%
CCc1ccccc1NC(=O)NCc1ccc2c(c1)CCN2C(=O)c1ccccc1	-17.3%	23.0	-16.1%	-22.5%	x	18.4%[46.1 µM]
O=S(=O)(c1cccc(-c2nnc(SCc3nc4ccccc4s3)o2)c1)N1CCOCC1	u	50.0	12.6µM*	38.0%	0.9%	-20.0%
COc1ccc(CC(=O)Nc2ccc3nc(Nc4cccc(Cl)c4)cc(C)c3c2)cc1OC	-29.1%	-68.6*	-25.2%	u	x	u
Cc1ccc(NC(=O)NCc2ccc3c(c2)CCN3C(=O)c2ccccc2)c(Cl)c1	u	-30.7	u	u	x	-13.0%[46.1 µM]
COc1cc(C(CC2=C(c3ccccc3)Cc3ccccc32)NC(=O)C(F)(F)F)cc(OC)c1OC (stereo unspecified)	x	x	x	x	8.2%[14.2 µM]	x
Cc1ccccc1CN1CCCN(Cc2ccc(Cl)cc2)S1(=O)=O	-21.6%	-60.0*	i	-8.3%	-5.0%[46.1 µM]	u
O=C(O)CSc1cc(NS(=O)(=O)c2cccc([N+](=O)[O-])c2)c2ccccc2c1O	u	0.0	10µM*	10µM*	x	x
CC(C)NC[C@@H](O)COc1cccc2ccccc12	-14.3%	u	-6.4%	-11.4%	17.8µM*	x
Cc1ccc(CN2CCOc3ccc(CN4CCC(O)(c5cccnc5)CC4)cc3C2)cc1	-21.1%	x	-27.8%	u	x	x
COc1ccc(CN(C)CC(=O)Nc2cccc3ccccc23)cc1F	-5.3%	17.6	u	2.7%	u	2.3%[46.1 µM]
CNCC(N)C(=O)O (stereo unspecified)	x	x	x	-13.3%	x	x
O=C(NCCCN1CCN(c2ccccc2F)CC1)c1ccc2nc(CCc3ccccc3)oc2c1	-15.5%[7.34 µM]	-100.7*	-12.0%[7.34 µM]	u	x	-24.4%[46.1 µM]
O=C(Nc1cccc(C(=O)O)c1)Nc1ccc2c(c1)OCO2	-7.3%	-14.0	i	u	u	0.316µM*
Cc1ccccc1C(=O)O/N=C/c1c(N2CCOCC2)n(C)c2ccccc12	x	-98.8*	x	u	u	-16.0%
Cc1csc2ncnc(N3CCN(C(=S)Nc4ccc(C(F)(F)F)cc4)CC3)c12	x	-71.0*	x	10.1%	x	x
CCOC(=O)c1ccc(N2N=C(C)/C(=C/C=C/c3ccco3)C2=O)cc1	x	8.3	x	-1.1%	-29.4%	u
CCOC(=O)c1ccccc1S(=O)(=O)N1CCN(c2nc(-c3cccs3)nc3ccccc23)CC1	-10.4%	x	i	x	x	x
O=C(CCCC(=O)NCc1ccc(F)cc1)NCc1ccc(F)cc1	-6.8%	-29.2	i	35.5µM*	0.7%[46.1 µM]	26.6%
CCN(CC)CCN(Cc1cc2ccc(C)cc2[nH]c1=O)C(=S)Nc1ccccc1C(=O)OC	u	-21.2	u	-17.8%	2µM*	u
O=C(c1ccc(S(=O)(=O)c2ccccc2Cl)c([N+](=O)[O-])c1)N1CCN(Cc2ccccc2)CC1	-16.2%	-84.9*	-6.1%	11.2µM*	u	u
SMILES	Vaccinia Venus	HCMV antiviral	Vaccinia mCherry	FMDV inh	MARV entry inh	LASV entry inh
COc1ccc(OC)c(NC(=O)CSc2nc3n[nH]c(C)c3c(=N)n2-c2cccc(Cl)c2C)c1	u	u	-26.2%	u	17.8µM*	-6.2%[46.1 µM]
C=CCNc1ccc2c(c1)OC[C@H](CC(C)C)NS2(=O)=O	x	-5.8	x	x	x	x
Cc1ccc2sc(-c3ccc(N)cc3)nc2c1	-4.2%	u	-10.5%	u	u	u
Clc1ccccc1-c1cc(NCc2ccccc2)ncn1	x	x	x	16.4%	x	x
Cc1ccc(NC(=O)C2CCC(CNS(=O)(=O)c3ccc4c(c3)CCCC(=O)N4)CC2)cc1F (stereo unspecified)	-13.5%	-4.0	-8.2%	u	x	3.4%[46.1 µM]
Cc1[nH]c2c(C(F)(F)F)cccc2c1CCN	-9.3%	51.3	x	-19.0%	u	-6.0%
CC1=CC(=O)C=C(C)C1=NOS(=O)(=O)c1ccccc1	-20.6%	-97.5*	-25.9%	14.1µM*	u	10µM*
CCCCCCCCN1C(=O)[C@@H](CC(=O)N2CCN(C(=O)C3CC3)CC2)C[C@@]2(C(=O)OC)C1=C[C@H](C1CCCC1)O[C@@H]2C	x	67.3	x	x	x	x
COC(=O)c1[nH]c2ccccc2c1NC(=O)CN1CCN(c2cccc(Cl)c2)CC1	-21.4%	u	x	14.1µM*	u	-5.3%
CC(Sc1nn(-c2ccc(F)cc2)c(=S)s1)C(=O)c1c(N)n(C)c(=O)n(C)c1=O (stereo unspecified)	-21.6%	-33.3	u	u	-62.9%	-29.5%
COc1ccc(CN(C)CC2CCCN(CCc3ccc(F)cc3)C2)cc1OC (stereo unspecified)	x	0.5	x	-1.1%	x	x
COc1cccc(N2CCN(c3ccc(S(=O)(=O)N4CCN(C)CC4)cc3[N+](=O)[O-])CC2)c1	-29.2%	-37.7	-29.5%	u	u	u
COc1ccc(CC(=O)Nc2cccc(-c3nnc(-c4cccc(C)c4)o3)c2)cc1OC	u	-17.2	-6.9%[1.46 µM]	39.8µM*	u	u
CCCCn1c(=O)[nH]c(=O)c2c1nc(Cn1ncc(Cl)c(Cl)c1=O)n2CCC	u	-100.4*	u	u	u	u
CC(=O)c1c(C)nc2ccccn12	x	-29.9	x	-1.8%	0.5%	x
CCn1c(=O)c(=O)[nH]c2cc(C(=O)NC3CC3)ccc21	-1.3%	-2.6	-7.7%	-16.5%	1.0%	11.1%
CCCCNc1c(-c2ccc(SC3CCCCC3)c(OC)c2)nc2ccc(C)cn12	u	-70.5*!	-29.9%	28.2µM*!	x	x
CN(C)NC(=S)NC1CC2CCC1C2 (stereo unspecified)	x	-61.1*	x	3.4%	x	x
COc1ccc(CNc2nc(C)c([N+](=O)[O-])c(C)c2C#N)cc1	-10.6%	u	i	-26.0%	-6.6%	11.6%
Cc1ccc(S(=O)(=O)N2C[C@H]3n4c(=O)ccc(=O)n4C[C@H](OC(=O)NCc4ccccc4)[C@@]3(O)C2)cc1	u	-60.9*	u	0.0%	x	x
O=C(CN(c1cccc([N+](=O)[O-])c1)S(=O)(=O)c1ccccc1)N(Cc1ccccc1)Cc1ccccc1	-7.2%	-62.1*	i	-6.9%	u	u
CCCCCCN(C(=O)CCCCCN1C(=O)NC(c2cccc([N+](=O)[O-])c2)C(C(=O)OCc2ccccc2)=C1C)C(C(=O)NCCCC)c1ccc(OCC(=O)OC)c(C(=O)OC)c1 (stereo unspecified)	x	-73.9*	x	x	x	x
Cc1ccc(F)cc1CNC(=O)c1sc2ncnc(NCC3CCCO3)c2c1C (stereo unspecified)	-18.2%	x	i	-18.5%	x	x
